# Screening results: PubChem BioAssay, National Center for Advancing Translational Sciences (NCATS)
# Sm TGR inh: blocks Schistosoma mansoni thioredoxin glutathione reductase; actives 3% (n = 360,000); Potency, µM (titrated, usually from 114 µM), hits mostly inhibitors; purified TGR, DTNB reduction, TNB absorbance 405 nm; Q962Y6; also: nearly all actives have a fitted effect of over 60% in size
#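 Kinetic colorimetric format: TGR-catalysed, NADPH-driven DTNB reduction monitored via TNB absorbance. Enzyme dispensed at 20 nM; compound exposure 15 min at room temperature before reaction start.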
# VACV Venus inh: inhibitors of vaccinia virus (Venus reporter); Vaccinia virus Venus reporter expression, fluorescence; Potency, µM (doses to about 36.5 µM), hits mostly inhibitors; actives 0.46% (n = 330,000); AID 720580; calls by dose curve; tested in A549 cells; also: nearly all actives have a fitted effect of over 30% in size
# Vaccinia mCherry: vaccinia inhibition (mCherry reporter) | actives 0.63% (n = 310,000) | AID 720579 | Vaccinia virus mCherry reporter infection, fluorescence | Potency, µM (doses to about 36.5 µM), usual class: inhibitors; calls by dose curve; tested in A549 cells; also: nearly all actives have a fitted effect of over 35% in size
# FMDV inh: foot and mouth disease virus antiviral activity. actives 1.2% (n = 410,000). Potency, µM (highest dose often 57.9 µM), hits mostly inhibitors. FMDV antiviral cell-based qHTS; calls by dose curve; tested in HEK293T cells; also: read-out not given here; nearly all actives have a fitted effect of over 45% in size
# HCMV inh: human cytomegalovirus inhibition. HFF cells, HCMV-luciferase reporter, 72 h; active compounds read low. activity change, negative = inhibition, % at 57.5 µM. actives 4.5% (n = 410,000); in the data active = activity change below about -60%; inconclusive = no clear call, values can overlap the other calls; inactive = above about -39%
#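 Compounds were evaluated in HFFs infected with an HCMV luciferase reporter virus (MOI 1 PFU/cell). Luciferase in lysates collected 72 h post infection served as the replication measure.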
# HCV inh: inhibitors of hepatitis C virus infection; Huh7.5.1 HCVcc-Cre infection, luciferase reporter, 44 h; Potency, µM (doses to about 41.8 µM), most hits filed as inhibitors; actives 3.4% (n = 340,000)
#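 Compounds are dispensed onto cells plated 4 h earlier at 1,000 per well, with HCVcc-Cre virus (about 0.5 moi) added next. Following 44 h of culture, luminescent signal is measured for 15 sec after 15 min with substrate at room temperature.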
# Hits are given with their value; n = inactive; u = inconclusive; x = not tested or not shown; [ ] = another dose, or the depositor's remark. Only some compounds are listed: those with a hit (about 9.3% of all), similar ones and a draw of the others. Unless noted, calls follow the shape of the dose curve; as a rule, active = well fitted curve in the direction sought with a large enough effect; inconclusive = small, poorly fitted or top-dose-only effect, or another doubt; inactive = no such curve, though single readings can be large; an effect the other way counts as inactive or inconclusive.
SMILES,Sm TGR inh,VACV Venus inh,Vaccinia mCherry,FMDV inh,HCMV inh,HCV inh
O=c1c(Cl)c(NCCCO)cnn1-c1nc2ccccc2[nH]1,8.9µM,n,n,n,-98,10µM
Cc1ccc(-n2ncc(C(=O)Nc3cc(Cl)ccc3Cl)c2C2CCNCC2)cc1,n,n,n,n,-87,13µM
Cc1ccc(NC(=O)CCc2ccccc2)cc1C,x,n,n,n,n,x
Cc1nc2ccc(NC(=O)c3ccc(C)c(S(=O)(=O)N4CCOCC4)c3)cc2s1,n,x,x,u,-72,10µM
O=C(NCc1ccco1)Nc1c(Cl)cc(Cl)cc1Cl,x,x,x,x,n,x
CCCC(=O)NC(c1ccc2c(c1)OCO2)c1cc(Cl)c2cccnc2c1O (configuration not stated),n,u,12.6µM,n,x,1.12µM
Cc1ccc(-c2cc(C(=O)Nc3ccccc3C)c3ccccc3n2)o1,10µM,u,n,n,n,u
Cc1ccc(/C=C/C(=O)N2CCN(S(=O)(=O)c3c(C)c(C)cc(C)c3C)CC2)o1,10µM,n,n,n,n,n
COc1cc(/C=C2\C(=O)ON=C2c2ccccc2)cc(Br)c1O,1.6µM,n,n,10µM,n,n
Cn1c(=O)n(CCOc2ccc([N+](=O)[O-])cc2)c2ccccc21,n,n,n,n,n,n
Cc1ccc2cccc(OCCOCCOc3ccccc3Br)c2n1,n,n,n,n,u,u
O=C1C=CC(=O)N1c1ccc2c(c1)Cc1cc(F)ccc1-2,x,n,u,n,n,n
S=C(NCCN1CCOCC1)Nc1ccc(-c2nc3ccccc3[nH]2)cc1,n,x,x,n,u,u
CN(CC(=O)NC(=O)NCc1ccccc1)Cc1ccc(Cl)c(Cl)c1,n,n,n,n,n,n
Cc1cc(=O)oc2cc(OCC(=O)N3CCN(C(=O)C4COc5ccccc5O4)CC3)ccc12 (configuration not stated),n,x,x,u,u,18µM
O=c1cc(-c2ccc(O)c(O)c2)oc2c(C3O[C@H](CO)[C@@H](O)[C@H](O)[C@H]3O)c(O)cc(O)c12 (some centres not stated),n,n,n,n,n,n
CCCc1nn2c(=O)cc(COC(=O)c3ccc(NC(=O)COc4ccccc4)cc3)nc2s1,n,n,n,n,n,x
CC(NS(=O)(=O)c1ccc(Br)cc1)C(=O)Nc1nc2ccccc2[nH]1 (configuration not stated),u,n,n,n,n,n
Cc1cccc(Sc2c([N+](=O)[O-])ncn2C)n1,u,x,x,n,n,n
Cc1ccc(C)c(NC(=O)C2C(c3ccccc3)C2(Cl)Cl)c1 (configuration not stated),n,n,n,x,n,u
COc1cccc(OC)c1C(=O)OCC(=O)NCc1ccco1,50µM,x,x,n,n,n
N#Cc1ncc(-c2ccc3c(c2)OCCOCCOCCOCCO3)nc1C#N,n,n,n,40µM,-73,n
O=C(Nc1c[nH]c2c(Cl)cccc2c1=O)N1CCN(c2ccccn2)CC1,n,x,x,n,n,n
O=C(CCl)Nc1c2c(nn1-c1ccccc1)CSC2,10µM,n,u,u,u,u
O=C(NCc1ccccc1)C1=C[C@H](c2csc3ccccc23)C[C@H](OCc2ccc(CO)cc2)O1,n,u,n,n,-61,u
SMILES,Sm TGR inh,VACV Venus inh,Vaccinia mCherry,FMDV inh,HCMV inh,HCV inh
O=C(C1CCCN(S(=O)(=O)c2ccc(Br)cc2)C1)N1CCN(Cc2ccccc2)CC1 (configuration not stated),n,u,u,n,n,11µM
CCn1cc(C(=O)NCc2cccc(F)c2)c(=O)c2cc(F)c(N3CCN(C(=O)c4ccco4)CC3)cc21,n,u,x,16µM,-86,u
CC1OC(O[C@H]2C[C@@H](O)[C@]3(CO)[C@H]4[C@H](O)C[C@]5(C)[C@@H](C6=CC(=O)OC6)CC[C@]5(O)[C@@H]4CC[C@]3(O)C2)C(O)C(O)C1O (some centres not stated),x,0.0035µM,u,x,x,x
Cc1noc(C)c1N=Nc1ccccc1C(=O)O,n,n,n,n,n,n
CN(C)CC(O)CN1C(=O)N(CN2C(=O)N(CC(O)CN(C)C)C(=O)C2(C)C)C(C)(C)C1=O (configuration not stated),n,n,n,n,-62,n
Cn1c(SCC(=O)N2CCN(c3ccccc3)CC2)nnc1-c1ccncc1,n,n,x,n,n,n
CC1Cc2ccccc2N1c1nc(C2CC2)nc2c1nnn2Cc1ccccc1 (configuration not stated),n,n,x,n,n,n
CCOc1ccc(NC(=O)c2ccc(CN3C(=O)C(C)=C(c4ccc(C)cc4)S3(=O)=O)cc2)cc1,n,n,n,n,n,x
